In PubChem BioAssay AID504339 (National Center for Advancing Translational Sciences (NCATS), 2011) one finds Potency data, which are given here for 49 compounds.

The whole screen tested about 390,000 compounds, of which about 17,000 (4.4%) were called active. Where a call stands in place of a potency, no number is given. About 8% were inconclusive and are not listed. Calls follow the shape of the dose curve; as a rule, active = well fitted inhibition curve with a large enough effect; inconclusive = small, poorly fitted or top-dose-only effect; inactive = no such curve, though single readings can be large or run the other way. Only a selection was taken, and actives are over-represented in it overall.
Potency is read from the fitted curve at half-maximal effect.

Chain of Lysine-specific demethylase 4A (Homo sapiens) (O75164 whole entry, looked up, the tested form may be a part): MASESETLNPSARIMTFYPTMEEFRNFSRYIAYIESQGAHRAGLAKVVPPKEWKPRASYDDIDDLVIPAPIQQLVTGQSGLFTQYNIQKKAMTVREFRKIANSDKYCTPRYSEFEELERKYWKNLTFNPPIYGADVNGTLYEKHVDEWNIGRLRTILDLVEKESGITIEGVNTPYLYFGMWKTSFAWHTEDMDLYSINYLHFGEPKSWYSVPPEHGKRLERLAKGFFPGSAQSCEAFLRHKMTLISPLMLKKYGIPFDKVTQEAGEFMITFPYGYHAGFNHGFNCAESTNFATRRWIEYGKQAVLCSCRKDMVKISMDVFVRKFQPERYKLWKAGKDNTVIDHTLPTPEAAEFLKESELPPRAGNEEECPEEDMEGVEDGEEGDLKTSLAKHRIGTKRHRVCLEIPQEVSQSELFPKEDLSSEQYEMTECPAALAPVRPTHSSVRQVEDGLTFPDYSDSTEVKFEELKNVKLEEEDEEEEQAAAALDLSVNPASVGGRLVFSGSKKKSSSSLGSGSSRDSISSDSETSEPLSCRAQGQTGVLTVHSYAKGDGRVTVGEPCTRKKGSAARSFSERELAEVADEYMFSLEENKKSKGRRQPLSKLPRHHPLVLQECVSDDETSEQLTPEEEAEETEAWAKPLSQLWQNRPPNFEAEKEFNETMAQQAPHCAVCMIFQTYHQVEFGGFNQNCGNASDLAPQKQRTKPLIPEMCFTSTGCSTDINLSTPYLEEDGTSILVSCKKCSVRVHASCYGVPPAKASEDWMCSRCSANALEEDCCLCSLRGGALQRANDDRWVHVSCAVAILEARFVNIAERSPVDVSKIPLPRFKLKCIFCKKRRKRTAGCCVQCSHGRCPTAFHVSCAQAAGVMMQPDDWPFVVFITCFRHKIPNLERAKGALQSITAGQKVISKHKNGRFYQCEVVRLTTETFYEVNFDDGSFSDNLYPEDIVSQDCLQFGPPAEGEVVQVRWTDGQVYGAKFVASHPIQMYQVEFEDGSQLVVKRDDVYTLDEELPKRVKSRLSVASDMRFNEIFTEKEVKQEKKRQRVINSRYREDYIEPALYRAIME

For the assay, the target named is Lysine-specific demethylase 4A (Homo sapiens) (UniProt O75164). The experiment in a line: qHTS Assay for Inhibitors of JMJD2A-Tudor Domain. Also: nearly all actives have a fitted effect of over 50% in size. The settings on record: AlphaScreen JMJD2A-Tudor / H3K4me3 peptide binding; series mostly up to 114 µM. The source says:
JMJD2A is a jumonji-domain-containing lysine demethylase that uses Fe(II) together with 2-OG to effect oxidative demethylation of histones. Methylation is one of many […] modification that affect epigenetic transcription. […] It is proposed that the functions of JmjD2A binding to the histones, is to maintain marks after they are installed and to spread the modifications by […], establishing a self-propagating cycle for rapid methylation over a large area of chromatin. […] Thus, small molecule targeting of the JMJD2A-tudor domain interaction with its target methylhistone mark is expected to enable sophisticated experiments probing the fine regulatory pathways leading to selective demethylation of a given methyllysine locus based on the methylation state of adjacent histone marks. A quantitative high throughput AlphaScreen has been developed to identify small molecule inhibitors based on a protocol published by NCGC and SGC [4].
Although AlphaScreen has significant advantages with its utility in a variety of epigenetic target assays, the primary screening data provided in this deposition should be used with caution due to the prevalence of screening artifacts. The top compound concentration tested was high (>100uM) in this assay, which increases number of actives and potential artifacts. An AlphaScreen counterscreen is highly recommended to be run against any putative actives to eliminate non-specific artifacts. Alternatively, one can use other AlphaScreen assays in PubChem to filter out promiscuous hits.
[1] Lee, J. et al. Distinct binding modes specify the recognition of methylated histone H3K4 and H4K20 by JMJD2A-tudor. Nat Struct Mol Biol. 15(1); 109-11. 2008. PMID: 18084306
[2] Yasgar, et al. Compound Management for Quantitative High-Throughput Screening. JALA. 2008 Apr;13(2):79-89. PMID: 18496600
[3] Inglese, et al. Quantitative high-throughput screening: a titration-based approach that efficiently identifies biological activities in large chemical libraries. Proc Natl Acad Sci. 1;103(31):11473-8. 2006. PMID: 16864780
[4] Quinn et al. A homogeneous method for investigation of methyl-dependent protein-protein interactions in epigenetics. Nucleic Acids Res., 38(2):e11. 2010. PMID: […]
[5] Baell,Holloway. New substructure filters for removal of pan assay interference compounds (PAINS) from screening libraries and for their exclusion in bioassays. J Med Chem. 53(7):2719-40. 2010. PMID: 20131845
NIH Molecular Libraries Probe Production Network [MLPCN]
NIH Chemical Genomics Center [NCGC]
Structural Genomics Consortium (SGC)
To each well of a 1,536w plate, 2ul of JMJD2A-Tudor (final 100nM) and 1ul biotinylated histone peptide methylated at Lys4 [b-H3(1-18)K4me3] (final 50nM) were added in 1x PBS buffer, pH 7.4, containing 0.01% Tween-20, using a nanoliter dispenser. Formation of a protein-peptide complex proceeded at room temperature for 30 min. A Kalypsys pin-tool transferred 23nl of library compound solution in DMSO to each well. Following a 30 min incubation of the protein-peptide complex with compounds at room temperature, a mixture of 40 µg/mL each streptavidin-coated donor and nickel chelate acceptor AlphaScreen beads (final 10 µg/mL) was added in a 1ul dispense for a final volume of 4ul, followed by a brief centrifugation (1000 rpm, 1 min). Plates were incubated protected from the light for 20 min at room temperature. Microplates were then read on an EnVision multilabel plate reader using the 1,536 plate HTS AlphaScreen aperture (excitation time 80 ms, measurement time 240 ms).
In the case of `Oc1c(C(c2ccc(F)cc2)N2CCN(Cc3ccccc3)CC2)sc2nc(-c3ccco3)nn12` (centres undefined), the Potency result was “inactive”.

Consider `CC(C)c1ccc(Cn2c(COc3ccccc3)nc3ccccc32)cc1`, for which the Potency entry was “inactive”. As to `Cc1ccc(F)cc1S(=O)(=O)N1CCC(c2nc3ccccc3s2)CC1`, the Potency entry is “inactive”. For the compound `CCC(=O)N1CCc2cc(Br)cc(S(=O)(=O)NCc3ccc(Cl)cc3)c21`, the Potency result was “inactive”. As to `COc1ccc(Nc2ncc(F)c(N3CCOCC3)n2)cc1`, the Potency entry was “inactive”. As to `COc1ccc(OCC(=O)Nc2cccc(C(=O)OCc3cc(=O)n4nc(C)sc4n3)c2)cc1`, the Potency result was “inactive”. The value for `c1ccc(C(=NNc2nc3ccccc3s2)c2ccccn2)cc1` was 31.6 µM (active). The value for `COC(=O)c1ccc(NC(=O)c2cccc3c2C(=O)N(C2CCCCC2)C3)cc1` was “inactive”; that for `CCNC(=O)Cn1nc(C)n2c(cc3c(OC)cccc32)c1=O` was “inactive”; that for `COc1ccc(NC(=O)C2CCN(c3ccc(Sc4ccc(C)cc4)nn3)CC2)c(OC)c1` was “inactive”. In the case of `COc1cc(/C=N\Nc2nc(-c3cccs3)c(NC(C)=O)s2)ccc1O`, the Potency is 25.1 µM (active). Turning to `CCc1ccc(OCC(=O)N(Cc2ccccc2)C2CCS(=O)(=O)C2)cc1` (centres undefined), the Potency entry was “inactive”. On to `COc1ccc(OCc2ccc(-c3nc4ccccc4c(=O)n3N)o2)cc1`, for which the Potency entry is “inactive”. As for `CSc1nnc(SCc2nc3sc(C(=O)O)c(C)c3c(=O)[nH]2)s1`, the Potency is 12.6 µM (active). The value for `Cc1ccc(C)c(N2CCN(Cc3nnc(-c4ccccc4)o3)CC2)c1` was “inactive”; that for `Oc1ccc2nc(Cc3ccccc3)[nH]c2c1` was “inactive”. Under `CCC(C(=O)Nc1cccc(Cl)c1C)n1nc(-c2ccc(C)cc2)ccc1=O` (centres undefined) stands “inactive”; under `O=C1Nc2cc(C(=O)N3CCN(c4ccc(F)cc4)CC3)ccc2NC1CSCc1cccc(F)c1` (centres undefined), 20 µM (active). In the case of `Clc1ccccc1CSc1nnc(-c2ccco2)c(-c2ccco2)n1`, the Potency is 22.4 µM (active). The value for `COCCn1c(SCC(=O)c2cc(C)ccc2C)nc2cc(C(=O)NC3CCCC3)ccc2c1=O` was “inactive”; that for `COc1ccccc1-c1cc(C(=O)N2CCCCC2)no1` was “inactive”; that for `CCCNC(=O)C(CC)n1nc(CC)n2c(cc3oc(C)cc32)c1=O` (centres undefined) was “inactive”. The value for `Cc1cc(C(F)(F)F)nc(SCC(=O)Nc2nccs2)n1` was “inactive”; that for `COc1ccc(Cl)cc1NC(=O)CN(C)C(=O)c1ccc2n[nH]nc2c1` was “inactive”. With `CCN1CCc2nc3sc(C(=O)Nc4ccccc4OC(F)(F)F)c(N)c3cc2C1`, the Potency result is “inactive”. Regarding `Cc1ccc(N2CCN(c3ccc(C)cc3)C2c2ccccn2)cc1`, the Potency is 25.1 µM (active). On to `O=c1c(NCc2cccs2)nccn1-c1ccccc1`, for which the Potency entry is “inactive”. Turning to `COc1cccc(-c2nnc3n(CCc4ccccc4)c(=O)c4ccccc4n23)c1O`, the Potency entry was “inactive”.

Regarding `O=C(NC1=NCCS1)[C@H](Cc1ccccc1)N1C(=O)c2ccccc2C1=O`, the Potency entry was “inactive”. With `OCCNCCOc1ccc(Cl)c(Cl)c1`, the Potency entry is “inactive”.

Take `S=c1[nH]nc(-c2ccc(Cl)cc2)n1CC1CCCO1` (centres undefined): the Potency is 8.91 µM (active). Consider `COc1ccc(NC(=O)C2CCCN(S(=O)(=O)c3cccc4nonc34)C2)cc1Cl` (centres undefined), for which the Potency entry is “inactive”. The value for `CC1=C(C(=O)Nc2ccccc2)C(c2ccc(C)cc2)n2nc(SCc3ccccc3C)nc2N1` (centres undefined) was “inactive”; that for `CCOC(=O)c1cnc2c(C)cc(C)cc2c1Nc1ccc(N2CCOCC2)cc1` was 35.5 µM (active); that for `CCN1CCN(Cc2c(O)ccc3oc(C)c(C(=O)Nc4ccc(C)cc4C)c23)CC1` was “inactive”. As for `COc1ccc(S(=O)(=O)Nc2cc3c(C(=O)OC(C)C)c(C)oc3c3ccccc23)cc1`, the Potency entry was “inactive”.

For `CC1CCN(CCC(=O)Nc2ccccc2)CC1`, the Potency result was “inactive”.

Turning to `CN(C(=O)CSc1nnc(NC(=O)Nc2ccccc2)s1)c1ccccc1`, the Potency entry was “inactive”.

As to `CCOC(=O)c1c(NC(=O)CSc2nccc(=O)[nH]2)sc(C)c1C`, the Potency result is “inactive”. As to `Cc1ccccc1NC(=O)c1cc(S(=O)(=O)Nc2cccc(C(=O)O)c2)ccc1Cl`, the Potency entry was “inactive”. In the case of `CCc1ccc(CNC(=O)c2ccc(CS(=O)c3ccc(Br)cc3)o2)cc1` (centres undefined), the Potency entry was “inactive”. Take `Cc1ccc(C2C=C(c3ccc(Cl)cc3)Nc3nc(NC(=O)CCC(=O)O)nn32)cc1` (centres undefined): the Potency was 79.4 µM (active). Under `Cc1nn2c(=O)cc(COC(=O)CNC(=O)c3ccc(F)cc3)nc2s1` stands “inactive”; under `O=c1cc(CSc2ncn[nH]2)[nH]c2ccc(F)cc12`, “inactive”; under `CN(C)CCOC1c2ccccc2-c2ccccc21`, 1.41 µM (active). Turning to `O=C(CCC1CCCN(C(=O)Cc2ccc(F)cc2)C1)N1CCN(c2ccccn2)CC1` (centres undefined), the Potency result is “inactive”.

With `COc1cc(NS(=O)(=O)c2ccc(NC(=S)NC(=O)c3ccccc3)cc2)nc(OC)n1`, the Potency result was “inactive”. On to `CCc1c(C)sc(NC(=O)c2cccs2)c1C(N)=O`, for which the Potency was 89.1 µM (active). Consider `CCS(=O)(=O)c1nc(S(=O)(=O)c2ccc(C)cc2)c(NCc2ccc(Cl)cc2)s1`, for which the Potency result is “inactive”.
